This is an account of results in PubChem BioAssay (Tox21).

Assay [1] addresses Aryl hydrocarbon receptor (Homo sapiens) (UniProt P35869). Put plainly: qHTS assay to identify small molecule that activate the aryl hydrocarbon receptor (AhR) signaling pathway (AID 743085). Also: nearly all actives have a fitted effect of over 15% in size. Also: potency is read from the fitted curve at half-maximal effect.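 As to activation: HG2L7.5c1 human HepG2 liver cells with stably integrated DRE-driven firefly reporter; series mostly up to about 70 µM.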 The gist of the method:
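A multiplexed format paired cell viability (CellTiter-Fluor fluorescence) with AhR-dependent luciferase output (ONE-Glo luminescence) in the same wells of HepG2 DRE-luc cells after 24 h compound exposure at 37C.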
For orientation: Quantitative high-throughput screening tests each substance at several concentrations.

Assay [2] in a line: qHTS assay to identify small molecule that activate the aryl hydrocarbon receptor (AhR) signaling pathway - cell viability counter screen (AID 743086). Also: nearly all actives have a fitted effect of over 45% in size. Also: potency is read from the fitted curve at half-maximal effect.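 As to viability change, negative = cytotoxic: HepG2 liver cells carrying the AhR DRE luciferase reporter; series mostly up to about 70 µM.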 In a few lines:
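HepG2-AhR-luc (HG2L7.5c1) cells, 4000/well, treated 24 h at 37 C with compound; viability measured as CellTiter-Fluor fluorescence after 30 min in the same wells as the luciferase read.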

A short description of assay [3]: qHTS assay for small molecule agonists of the antioxidant response element (ARE) signaling pathway - cell viability counter screen (AID 743203; calls by dose curve; also: nearly all actives have a fitted effect of over 55% in size; also: potency is read from the fitted curve at half-maximal effect). In a few lines:
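CellSensor ARE-bla HepG2 cells, 2,000 per well, rested 5 hrs at 37C/5% CO2, then exposed to compound in DMSO for 16 hrs; viability read as CellTiter-Glo luminescence after 30 min at room temperature, in the reporter wells.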

The nature of assay [4]: qHTS assay to identify aromatase inhibitors - cell viability counter screen (AID 743084).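 Also: cells stimulated with testosterone during compound exposure; nearly all actives have a fitted effect of over 55% in size.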 Also: potency is read from the fitted curve at half-maximal effect.
In assay [5] the target is Peroxisome proliferator-activated receptor gamma (Homo sapiens) (UniProt P37231). Put plainly: qHTS assay to identify small molecule agonists of the peroxisome proliferator-activated receptor gamma (PPARg) signaling pathway (AID 743094; active = well fitted activation curve with a large enough effect in the signal ratio in the repeat runs, not every such curve was filed as active; the % refers to the signal ratio). In a few lines: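 GeneBLAzer PPARg UAS-bla HEK293H cells carrying a stably integrated beta-lactamase reporter were pre-incubated 5 h at 37C, then exposed to compounds in DMSO for 17 h at 37C; LiveBLAzer B/G FRET substrate was added for 1 h at room temperature and fluorescence read.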

A short description of assay [6]: qHTS assay to identify small molecule antagonists of the peroxisome proliferator-activated receptor gamma (PPARg) signaling pathway - cell viability counter screen (AID 743194). Also: nearly all actives have a fitted effect of over 55% in size. Also: potency is read from the fitted curve at half-maximal effect. The gist of the method:
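Cytotoxicity counter screen in PPARg-bla HEK293H cells, same wells as reporter assay. Compounds plus 50 nM rosiglitazone (final) for 17 h at 37 C, then viability read by CellTiter-Glo luminescence.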

Assay [7] in a line: qHTS assay for small molecule activators of the heat shock response signaling pathway - cell viability counter screen (AID 743209). Also: nearly all actives have a fitted effect of over 50% in size. The gist of the method: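 CellSensor HSE-bla HeLa cells, plated overnight at 37 C/5% CO2, were exposed to compounds in DMSO for 5 h at 37 C. Viability was then read in the same wells by CellTiter-Glo luminescence after 30 min at room temperature.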

Assay [8] can be described thus: qHTS assay for small molecule activators of the heat shock response signaling pathway (AID 743210; active = well fitted activation curve with a large enough effect in the signal ratio in the repeat runs, with a control signal flat, not every such curve was filed as active; the % refers to the signal ratio; also: series mostly up to about 63 µM). In a few lines:
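HSE-bla HeLa cells (beta-lactamase reporter under heat shock response elements), plated overnight, then exposed to compounds 5 h at 37 C; LiveBLAzer B/G FRET substrate added, 2.5 h at room temperature, fluorescence intensity read.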

Assay [9] can be described thus: qHTS assay for small molecule agonists of the antioxidant response element (ARE) signaling pathway (AID 743202; active = well fitted activation curve with a large enough effect in the signal ratio in the repeat runs, not every such curve was filed as active; the % refers to the signal ratio; also: potency is read from the fitted curve at half-maximal effect). The gist of the method: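 ARE-bla HepG2 cells (beta-lactamase reporter under the antioxidant response element), plated 5 hours, then exposed to compounds 16 hours at 37 C. LiveBLAzer B/G FRET substrate added for 2 hours at room temperature; fluorescence intensity read.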

In assay [10] the target is Peroxisome proliferator-activated receptor gamma (Homo sapiens) (UniProt P37231). The experiment in a line: qHTS assay to identify small molecule antagonists of the peroxisome proliferator-activated receptor gamma (PPARg) signaling pathway (AID 743191; calls by dose curve; also: series mostly up to about 63 µM; nearly all actives have a fitted effect of over 30% in size). In a few lines:
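GeneBLAzer PPARg UAS-bla HEK293H cells, 5 h post-plating, exposed to compounds 17 h at 37C. LiveBLAzer B/G FRET substrate added for 1 h at room temperature; beta-lactamase reporter read by fluorescence intensity.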

Molecules are shown by their SMILES. Records with an inconclusive call do not appear. A number with no mark means an inactive call. Active and inactive are the calls of the source. Unless noted, calls follow the shape of the dose curve; as a rule, active = well fitted curve in the direction sought with a large enough effect in the repeat runs; inconclusive = weak or mixed curves; inactive = no such curve, though single readings can be large; an effect the other way counts as inactive or inconclusive.
% is scaled to controls: 0 for no effect and ±100 for the full control effect.

Chain of Peroxisome proliferator-activated receptor gamma (Homo sapiens) (P37231 whole entry, looked up): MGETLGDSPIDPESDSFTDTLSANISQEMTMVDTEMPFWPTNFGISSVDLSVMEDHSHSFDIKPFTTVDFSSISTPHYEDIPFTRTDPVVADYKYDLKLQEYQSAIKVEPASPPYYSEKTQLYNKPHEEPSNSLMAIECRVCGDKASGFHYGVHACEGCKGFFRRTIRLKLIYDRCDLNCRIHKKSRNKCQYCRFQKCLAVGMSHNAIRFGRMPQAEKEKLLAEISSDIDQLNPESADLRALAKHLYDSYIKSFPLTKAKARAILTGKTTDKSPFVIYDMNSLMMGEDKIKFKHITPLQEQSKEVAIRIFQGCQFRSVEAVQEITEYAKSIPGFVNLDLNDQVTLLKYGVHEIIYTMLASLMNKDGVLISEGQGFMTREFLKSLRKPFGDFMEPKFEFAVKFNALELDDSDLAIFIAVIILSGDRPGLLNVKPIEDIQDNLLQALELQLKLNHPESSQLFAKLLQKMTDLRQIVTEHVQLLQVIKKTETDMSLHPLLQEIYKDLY
Chain of Aryl hydrocarbon receptor (Homo sapiens) (P35869 whole entry, looked up): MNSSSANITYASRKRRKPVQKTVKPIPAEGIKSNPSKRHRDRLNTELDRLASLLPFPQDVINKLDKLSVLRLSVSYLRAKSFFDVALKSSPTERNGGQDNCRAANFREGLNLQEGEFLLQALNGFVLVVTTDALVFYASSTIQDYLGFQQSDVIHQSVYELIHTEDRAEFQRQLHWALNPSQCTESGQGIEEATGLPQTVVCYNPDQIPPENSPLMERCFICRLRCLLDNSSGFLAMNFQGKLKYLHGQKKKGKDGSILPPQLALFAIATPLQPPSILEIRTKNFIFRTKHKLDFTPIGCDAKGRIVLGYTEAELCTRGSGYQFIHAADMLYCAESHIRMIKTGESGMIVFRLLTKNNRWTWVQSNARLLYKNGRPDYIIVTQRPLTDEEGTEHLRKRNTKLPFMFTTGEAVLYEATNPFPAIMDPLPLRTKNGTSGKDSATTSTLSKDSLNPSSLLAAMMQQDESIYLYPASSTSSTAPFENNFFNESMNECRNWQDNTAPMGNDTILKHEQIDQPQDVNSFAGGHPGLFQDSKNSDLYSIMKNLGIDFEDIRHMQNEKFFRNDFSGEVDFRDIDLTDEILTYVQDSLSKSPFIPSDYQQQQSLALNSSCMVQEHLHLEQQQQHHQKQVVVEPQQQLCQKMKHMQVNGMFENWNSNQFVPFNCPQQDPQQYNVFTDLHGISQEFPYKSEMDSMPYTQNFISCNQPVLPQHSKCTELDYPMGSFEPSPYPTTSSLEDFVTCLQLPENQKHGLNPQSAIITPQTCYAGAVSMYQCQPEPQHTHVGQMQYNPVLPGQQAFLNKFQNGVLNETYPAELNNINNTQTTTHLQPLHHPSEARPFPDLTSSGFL

As for `CCCCCCCCCCCCCCCCCCOS(=O)(=O)O`, the Potency result in assay [1] and in assay [2] was “inactive” in each case. The Potency in [3] was 61.1 µM (active).

`CC(C)Nc1ccc(NC(C)C)c2c1C(=O)c1ccccc1C2=O`: the Potency result in [4], in [2], in assay [5], in assay [6], in assay [7] and in [8] was “inactive” throughout.

As to `Clc1ccc2c(c1)CCc1cccnc1C2=C1CCNCC1`, the Potency entry in assay [1], in assay [6] and in assay [8] was “inactive” in each case.

On to `CN1C[C@H]2c3ccccc3Oc3ccc(Cl)cc3[C@@H]2C1`, for which the Potency in assay [1] is 13.3 µM (active). Moreover, the Potency result in assay [5], in assay [3] and in assay [7] was “inactive” each time.

Regarding `O=C1[C@H]2CCCC[C@H]2C(=O)N1CCCCN1CCN(c2nsc3ccccc23)CC1`, the results for the Potency in assay [4] and in assay [9] were 29.8 µM (active) and 23.7 µM (active), respectively. The Potency entry in assay [6], in assay [3], in [7] and in assay [8] was “inactive” throughout.

Consider `Nc1cc(C(=O)O)c(O)c(S(=O)(=O)O)c1`, for which the Potency entry in [1], in assay [5], in [6], in assay [9], in assay [3] and in assay [7] was “inactive” each time. Besides, in [8], the Potency entry was “inactive”.

`O=C(O)c1nc(Cl)c(Cl)c(Cl)c1Cl`: the Potency result in assay [2], in [6], in [3], in [7] and in assay [8] was “inactive” in each case.

Turning to `C[C@@H]1C[C@H]2[C@@H]3CCC4=CC(=O)C=C[C@]4(C)[C@@]3(F)[C@@H](O)C[C@]2(C)[C@@]1(O)C(=O)COC(=O)c1ccncc1`, the Potency entry in assay [10], in [6], in assay [9], in assay [3], in assay [7] and in [8] was “inactive” in each case.

`O[C@@H](COc1cccc2ncccc12)CN1CCN(C2c3ccccc3[C@@H]3[C@H](c4ccccc42)C3(F)F)CC1` (some centres not stated): the Potency in assay [6] was 13.3 µM (active); in assay [3] it was 15 µM (active). The Potency entry in assay [7] is “inactive”.

With `Cc1ccccc1S(=O)(=O)O`, the Potency entry in [2], in assay [6], in assay [9], in assay [3], in [7] and in assay [8] was “inactive” throughout.

Take `CCC(C)c1cc(C(C)(C)C)c(O)c(C(C)(C)C)c1` (configuration not stated): the Potency entry in [2], in assay [6] and in assay [3] was “inactive” throughout.

Turning to `CCCC(=O)Nc1ccc(O)c(C(C)=O)c1`, the Potency entry in assay [6], in assay [9], in assay [3], in assay [7] and in assay [8] was “inactive” throughout.

In the case of `CCC(C)(C)CC`, the Potency result in assay [2], in assay [6], in assay [9], in assay [3] and in assay [7] was “inactive” throughout.

In the case of `COc1cc2nc(N3CCN(C(=O)C4COc5ccccc5O4)CC3)nc(N)c2cc1OC` (configuration not stated), the Potency entry in [2], in [6], in [9], in assay [7] and in assay [8] was “inactive” throughout. Moreover, the Potency in assay [3] was 29.8 µM (active).

`Cc1ccc(C(=O)Oc2ccc(C(O)CNC(C)(C)C)cc2OC(=O)c2ccc(C)cc2)cc1` (configuration not stated): the Potency entry in assay [6] and in assay [8] was “inactive” each time.

On to `CCCCC`, for which the Potency entry in assay [2], in assay [9], in assay [3], in assay [7] and in assay [8] was “inactive” throughout.

With `CCc1cc(C2=C(C(=O)O)N(c3ccccc3C(F)(F)F)S(=O)(=O)c3ccccc32)cc2c1OCO2`, the Potency was 21.4 µM (active) in [2] and 6.04 µM (active) in [3]. Besides, the Potency result in [6], in assay [7] and in assay [8] was “inactive” each time.

Consider `CCOC(=O)C(O)c1ccccc1` (configuration not stated), for which the Potency entry in [10], in assay [6], in assay [9], in [3], in assay [7] and in assay [8] was “inactive” in each case.

Take `O=C(NCC1CN(c2ccc(N3CCOCC3=O)cc2)C(=O)O1)c1ccc(Cl)s1` (configuration not stated): the Potency entry in [6], in assay [9], in assay [3], in assay [7] and in assay [8] was “inactive” each time.

With `CN(C)c1ccc(/C=C/c2ccc([N+](=O)[O-])cc2)cc1`, the figures for the viability change, negative = cytotoxic in [2] and in assay [3] were 24.5% [at 8.47 µM] and 0.634% [at 8.36 µM], respectively. Further, the activity change, negative = cytotoxicity is 9.25% [at 5.95 µM] in assay [6] and -1.13% [at 5.95 µM] in assay [7]. The activation in assay [9] was -18.5% [at 8.36 µM]; in [8], 0.443% [at 5.95 µM].

`CN(C)CCOC(c1ccccc1)c1ccc(Br)cc1` (configuration not stated): the Potency entry in [3], in [7] and in assay [8] was “inactive” each time.

Turning to `CC(C)O.CC(C)O.CCOC(=O)/C=C(\C)O.CCOC(=O)/C=C(\C)O.[Ti]`, the Potency entry in assay [2], in assay [6], in [3], in [7] and in assay [8] was “inactive” throughout.

Consider `O=C(O)C1(C(=O)O)CCC1.[NH2-].[NH2-].[Pt+2]`, for which the Potency entry in assay [10], in [6], in assay [3], in assay [7] and in assay [8] was “inactive” each time.

For the molecule `CCCCCCc1ccc(-c2ccc(C#N)cc2)cc1`, the Potency result in [2], in [6], in [9], in [3], in assay [7] and in assay [8] was “inactive” in each case.

`Cc1ccc(C(C)OC(=O)C2(C)CCC(C(=O)O)C2(C)C)cc1` (configuration not stated): the Potency result in assay [6], in assay [9], in [3], in assay [7] and in [8] was “inactive” each time.

With `CC1=CCCC(C)(C)C12CCC(C)O2` (configuration not stated), the Potency entry in [2], in assay [6], in [3], in assay [7] and in [8] was “inactive” in each case.

`CCOC(=O)C(=O)CCc1ccccc1`: the Potency result in assay [9], in assay [3], in assay [7] and in [8] was “inactive” in each case.

For the molecule `NS(=O)(=O)c1ccc(N2CCCCS2(=O)=O)cc1`, the Potency entry in assay [6], in [9], in assay [3] and in assay [8] was “inactive” each time.

Turning to `CCC(C)O` (configuration not stated), the Potency result in assay [2], in assay [6], in assay [9], in assay [3], in [7] and in [8] was “inactive” each time.

Regarding `COc1ccc2cccc(CCNC(C)=O)c2c1`, the Potency result in assay [6], in [9], in [3], in assay [7] and in [8] was “inactive” throughout.

On to `CC(C)Cc1ccc(C(C)C(=O)OCc2ccccn2)cc1` (configuration not stated), for which the Potency entry in assay [10], in assay [6], in assay [9], in [3], in [7] and in [8] was “inactive” each time.

On to `COc1cc2c(cc1OC)C(C(C(=O)N(CCc1ccc(OC)c(OC)c1OC)CCc1ccc(OC)c(OC)c1OC)c1ccccc1)=NCC2` (configuration not stated), for which the Potency in assay [2] is 8.41 µM (active). Further, the Potency entry in assay [6], in assay [9], in assay [3], in [7] and in assay [8] was “inactive” in each case.

Take `Nc1ccccc1S(=O)(=O)c1ccccc1`: the Potency entry in assay [2], in [6], in [3], in assay [7] and in [8] was “inactive” each time.

`CN(C)CCN(Cc1ccsc1)c1ccccn1`: the Potency entry in assay [6], in [9], in assay [3] and in assay [7] was “inactive” in each case.

With `COCCCN1CCC(NC(=O)c2cc(Cl)c(N)c3c2OCC3)CC1`, the Potency entry in assay [10], in assay [6], in assay [9], in assay [3], in assay [7] and in [8] was “inactive” in each case.

As for `CC(C)(O)c1ccc(CNC(=O)c2cccnc2Oc2ccc(F)cc2)cc1`, the Potency result in [2], in [6], in [3], in assay [7] and in assay [8] was “inactive” in each case.
